# DT40 TDP1 no CPT – qHTS for Inhibitors of human tyrosyl-DNA phosphodiesterase 1 (TDP1): qHTS in cells in absence of CPT; DT40 Tdp1-/- hTDP1 cells, no CPT, ATP luminescence, 48 h; Potency, µM (top dose mostly 46.2 µM), for inactives: at the top dose activity change, negative = growth inhibition, most hits filed as inhibitors; hit rate 15% among 420,000; note: nearly all actives have a fitted effect of over 55% in size
#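 Growth of hTDP1-complemented DT40 Tdp1-knockout cells is measured by ATP luminescence after at least 48 hr compound exposure at 37 °C, with DMSO substituting for the 20 nM CPT used in the parallel screen.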
# RORg inh – blocks mouse ROR gamma transcriptional activity; P51450; Drosophila S2 Gal4-RORgamma UAS-luciferase reporter, 20 h; Potency, µM (doses to about 53.6 µM), inactives show at the highest dose activity change, negative = inhibition, actives largely listed as inhibitors; hit rate 5.4% among 310,000; note: nearly all actives have a fitted effect of over 60% in size
#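 A Gal4/UAS one-hybrid system in insect cells: metallothionein-promoter Gal4–ROR gamma fusion plus Photinus luciferase reporter. Copper sulfate 700 uM final, 20 hr ambient incubation, luminescent detection after 10 min with reagent.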
# DT40 TDP1 CPT – DT40-hTDP1 cell growth loss with CPT. Potency, µM (top dose mostly 46.2 µM), for the others: top-dose activity change, negative = growth inhibition, hits mostly inhibitors. AID 686979. hit rate 12% among 420,000. chicken DT40 Tdp1-/-;hTDP1 cells + 20 nM CPT, ATP luminescence, 48 h; note: nearly all actives have a fitted effect of over 55% in size
#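 Cell growth measured by CellTiter-Glo luminescence after a minimum 48 h, 37 C compound exposure with 20 nM CPT in Tdp1-knockout DT40 cells stably expressing hTDP1, seeded 400/well; qHTS titration format.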
# TDP1 block – blocks human tyrosyl-DNA phosphodiesterase 1 | Q9NUW8 | hit rate 0.28% among 350,000 | Potency, µM (top dose mostly 130 µM), for the others: at the highest dose activity change, negative = inhibition, hits mostly inhibitors | recombinant TDP1, AlphaScreen DNA substrate cleavage; note: nearly all actives have a fitted effect of over 40% in size
# Target sequence (Q9NUW8 whole entry, looked up): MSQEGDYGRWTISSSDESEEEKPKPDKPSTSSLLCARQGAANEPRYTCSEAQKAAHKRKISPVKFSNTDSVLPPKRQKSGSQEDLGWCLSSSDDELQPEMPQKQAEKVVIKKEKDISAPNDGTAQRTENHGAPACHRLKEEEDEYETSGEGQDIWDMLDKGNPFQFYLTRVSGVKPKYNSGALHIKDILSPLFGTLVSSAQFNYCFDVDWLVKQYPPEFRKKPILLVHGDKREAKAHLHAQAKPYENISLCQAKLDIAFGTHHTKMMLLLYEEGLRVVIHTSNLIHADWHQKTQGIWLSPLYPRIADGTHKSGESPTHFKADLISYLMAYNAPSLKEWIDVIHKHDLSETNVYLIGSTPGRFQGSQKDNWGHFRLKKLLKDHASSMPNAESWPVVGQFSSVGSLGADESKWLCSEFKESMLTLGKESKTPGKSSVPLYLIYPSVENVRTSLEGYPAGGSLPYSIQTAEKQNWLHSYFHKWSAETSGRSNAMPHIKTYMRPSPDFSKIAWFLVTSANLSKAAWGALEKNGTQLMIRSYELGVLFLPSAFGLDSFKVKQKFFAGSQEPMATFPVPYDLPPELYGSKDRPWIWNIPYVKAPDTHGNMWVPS
#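 AlphaScreen read-out: signal falls as enzyme removes the 3' tyrosine-FITC from a 5'-biotinylated DNA oligo (15 nM, 5 min, RT). Enzyme was E. coli-made recombinant Tdp1 at 1 nM, exposed to compound for 15 min beforehand; beads 10 ug/ml, 10 min.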
# Gal4-VP16 FLuc – inhibits Gal4-VP16 luciferase reporter, ROR gamma counter-screen. Potency, µM (doses to about 53.6 µM), inactives show at the top dose activity, negative = inhibition, hits mostly inhibitors. hit rate 3.5% among 310,000. Drosophila S2 Gal4-VP16 UAS-luciferase, luminescence, 20 h;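 note: Gal4-VP16 expression switched on by copper sulfate through the metallothionein promoter; nearly all actives have a fitted effect of over 50% in size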
# * hit, by the source's call; ? = inconclusive; . = no result shown; [ ] = another dose, or the depositor's remark. Most compounds without a hit are left out; they make up all but 19% or so of the library. Calls come from the whole dose curve; as a rule, active = well fitted curve in the direction sought with a large enough effect; inconclusive = small, poorly fitted or top-dose-only effect, or another doubt; inactive = no such curve, though single readings can be large; an effect the other way counts as inactive or inconclusive. % is set by controls: 0 for no effect and ±100 for the full control effect; potency is the fitted concentration of half-maximal effect.
SMILES,DT40 TDP1 no CPT,RORg inh,DT40 TDP1 CPT,TDP1 block,Gal4-VP16 FLuc
CNC(=O)NC(=O)C(C)OC(=O)CCCSc1nc2ccccc2s1 (configuration not stated),-28%,7.1µM*,-25%,-1%,4.5µM*
O=C(Cc1ccc(S(=O)(=O)N2CCOCC2)s1)NC1CCCCC1,3%,.,1%,.,.
CC1=C(C(=O)NC2CCCc3c2cnn3-c2cccc(C)c2C)OCCO1 (configuration not stated),8.2µM*,?,21µM*,2%,11µM*
CCOC(=O)N1CCN(C(=O)c2ccccc2NC(=O)COc2ccccc2)CC1,16µM*,30%,?,5%,-14%
CCn1c(O)c(N=NC(=O)CNC(=O)c2ccccc2F)c2ccccc21,?,-12%,?,0%,-2%
COc1ccc(N2CCN(C(=O)[C@H](C)N3C(=O)C4CC=CCC4C3=O)CC2)cc1 (some centres not stated),-6%,.,-8%,2%,.
CCOc1ccccc1Nc1sc(C(=O)c2ccc(Cl)cc2)c(N)c1S(=O)(=O)c1ccccc1,?,.,-30%,1%,.
N#C/C(=C(/O)COC(=O)CCc1ccc(S(=O)(=O)N2CCOCC2)cc1)c1nc2ccccc2[nH]1,13µM*,8.9µM*,16µM*,11%,20µM*
N=c1sccn1CC(=O)Nc1cccc(S(=O)(=O)N2CCCCCC2)c1,21µM*,10%,?,5%,-1%
CC1(C)C/C(=N\NC(=S)Nc2ccccc2F)c2cc(O)ccc2O1,4.1µM*,3.2µM*,?,12%,?
COC(=O)c1cc(S(=O)(=O)NC2CCC(C)CC2)cn1C (configuration not stated),10%,-12%,-21%,3%,-2%
CCN(Cc1cc(=O)oc2cc(C)ccc12)c1ccccc1,?,10%,?,?,1%
CCCCN(C)CCn1c(=S)[nH]c2cc(OCC)c(OCC)cc2c1=O,-4%,11µM*,-21%,2%,?
CCCN(C(=O)c1cc2c(Cl)nc3ccccc3c2s1)c1cccc(C)c1,26µM*,.,21µM*,2%,.
Nc1ccc(NC(=O)c2cccc(C(=O)Nc3ccc(N)cc3Cl)c2)c(Cl)c1,16µM*,-10%,18µM*,1%[12.3 µM],-18%
COc1ccc(S(=O)(=O)N2CCN(C(=O)c3cc(-c4ccc(Br)cc4)n[nH]3)CC2)cc1OC,7.3µM*,?,9.2µM*,3%,13µM*
COc1ccc(Cc2n[nH]c(=S)n2NC(=O)Nc2ccc(Cl)c(Cl)c2)cc1,7.3µM*,-10%,10µM*,.,-3%
CC(C)CCNC(=S)Nc1ccc(F)cc1,-18%,.,-17%,.,.
Cc1nc(N2CCN(Cc3nc4ccccc4[nH]3)CC2)c2oc3ccccc3c2n1,18µM*,17%,?,8%,-10%
Cc1nc2cnc(Nc3ccccc3)nc2n(CCc2ccccc2)c1=O,-30%,11%,-11%,.,-8%
Cc1nc(SCc2ccc(F)cc2)c2oc3ccccc3c2n1,-8%,-4%,-2%,4%,-5%
CCCCn1c(CN2CCN(C(=O)OCC)CC2)nc2c1c(=O)[nH]c(=O)n2C,-6%,-18%,-6%,0%,-6%
CN(C)c1ccc(-c2nc(NCCc3cnc[nH]3)c3ccccc3n2)cc1,?,?,13µM*,.,?
CCN(CC)c1ccc(NC(=O)Cn2c(C(C)NC(=O)c3ccc(C)cc3)nc3ccccc32)cc1 (configuration not stated),-7%,-4%,10%,.,-26%
COc1cc2oc(=O)c(CC(=O)NCCc3ccccc3)c(C)c2cc1Cl,-15%,.,-2%,4%,.
CCNS(=O)(=O)c1cc(-c2nnc(OC)c3ccccc23)ccc1C,-16%,-3%,?,.,0%

# Compound activity: PubChem BioAssay, National Center for Advancing Translational Sciences (NCATS)
